Data as given in PubChem BioAssay (NCI).
Compounds without any hit were thinned out: in the full panel of roughly 79,000, 15% have a hit. Calls of active or inactive are those of the source. Cut-off read from the data, not from the text of the source: active = growth inhibition above about 70%; inactive = the rest.

What was measured:
[1] = NCI Yeast Anticancer Drug Screen. Data for the rad52 strain (AID 147);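 note: 0% = growth of vehicle-treated control cultures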; conditions: S. cerevisiae rad52 mutant growth inhibition, hits give high values
How it was run: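 Compounds are applied to a genetically defined yeast strain lacking normal DNA damage repair, and inhibition of growth is expressed relative to cultures given vehicle only.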

[2] = NCI Yeast Anticancer Drug Screen. Data for the wt1 strain (AID 149);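 note: 0% = growth of vehicle-treated wt1 cultures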; conditions: S. cerevisiae wt1 strain (SPY 50644) growth inhibition, hits give high values
How it was run: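 wt1 strain grown with compound or vehicle; inhibition taken from the growth difference.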

[3] = NCI Yeast Anticancer Drug Screen. Data for the rad50EPP+ strain (AID 151);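 note: 0% = growth of vehicle-treated control cultures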; conditions: S. cerevisiae rad50 mutant strain, hits give high values
How it was run: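 Compounds were applied to the rad50EPP+ yeast strain, which bears a defined DNA repair alteration, and growth inhibition was determined relative to vehicle-treated cultures.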

[4] = NCI Yeast Anticancer Drug Screen. Data for the mgt1 strain (AID 153); conditions: S. cerevisiae mgt1 mutant growth inhibition, hits give high values
How it was run: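 Strain: mgt1 yeast, one of a set carrying defined DNA damage repair or cell cycle control alterations. Compound-treated growth compared with vehicle.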

[5] = NCI Yeast Anticancer Drug Screen. Data for the rad50 strain (AID 155);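 note: 0% = growth of vehicle-only cultures of the same strain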; conditions: S. cerevisiae rad50 strain growth inhibition, hits give high values
How it was run: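 DNA repair mutant yeast, compound exposure, growth read-out; inhibition is taken relative to vehicle.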

[6] = NCI Yeast Anticancer Drug Screen. Data for the mec2-1 strain (AID 157); conditions: S. cerevisiae mec2-1 strain, hits give high values
How it was run: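 Strain: mec2-1 (DNA repair/cell cycle alteration). Compound exposure, then growth measured; inhibition expressed relative to vehicle.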

[7] = NCI Yeast Anticancer Drug Screen. Data for the rad14 strain (AID 159);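 note: 0% = growth of vehicle-treated control cultures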; conditions: S. cerevisiae rad14 strain growth inhibition, hits give high values
How it was run: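 DNA repair-defective yeast, compound-exposed; % growth inhibition derived by comparison with vehicle-treated controls.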

[8] = NCI Yeast Anticancer Drug Screen. Data for the sgs1 mgt1 strain (AID 161);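 note: 0% = growth of cultures given vehicle only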; conditions: S. cerevisiae sgs1 mgt1 strain, hits give high values
How it was run: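 Test agents were incubated with a DNA-repair-mutant yeast strain. Growth was then read and compared against vehicle-treated controls.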

[9] = NCI Yeast Anticancer Drug Screen. Data for the CLN2oe strain (AID 163);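 note: 0% = growth of vehicle-only control cultures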; conditions: S. cerevisiae CLN2oe strain, hits give high values
How it was run: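 Growth of a genetically modified yeast strain is measured after compound exposure and compared with cultures given vehicle alone.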

[10] = NCI Yeast Anticancer Drug Screen. Data for the cln2 rad14 strain (AID 165);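 note: 0% = growth equal to vehicle treated cultures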; conditions: S. cerevisiae cln2 rad14 strain, hits give high values
How it was run: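 Compounds are applied to the cln2 rad14 yeast strain, and growth is then compared with that of vehicle-treated cultures to give inhibition.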

[11] = NCI Yeast Anticancer Drug Screen. Data for the bub3 strain (AID 167); conditions: S. cerevisiae bub3 mutant strain, hits give high values
How it was run: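 In this screen, a yeast mutant lacking normal mitotic checkpoint function is challenged with compound. Relative growth versus vehicle gives the inhibition value.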

[12] = NCI Yeast Anticancer Drug Screen. Data for the wt2 strain (AID 169);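 note: 0% = growth of vehicle-treated yeast cultures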; conditions: S. cerevisiae wt2 strain growth inhibition, hits give high values
How it was run: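 This strain belongs to a panel of yeast strains with defined genetic alterations in DNA damage repair or cell cycle control. Compounds are applied, and growth inhibition is measured against vehicle-treated cultures.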

[13] = NCI Yeast Anticancer Drug Screen. Data for the mlh1 strain (AID 171);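 note: 0% = growth of vehicle-treated control cultures of the same strain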; conditions: S. cerevisiae mlh1 strain growth inhibition, hits give high values
How it was run: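 Growth of the mutant yeast strain after compound exposure, expressed as inhibition relative to vehicle-only controls.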

[14] = NCI Yeast Anticancer Drug Screen. Data for the mlh1 rad18 strain (AID 175); conditions: S. cerevisiae mlh1 rad18 strain growth inhibition, hits give high values
How it was run: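 Read-out is yeast growth inhibition, calculated against vehicle-only controls. The compound was applied to a strain engineered with DNA damage repair alterations.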

[15] = NCI Yeast Anticancer Drug Screen. Data for the rad18 strain (AID 177); conditions: S. cerevisiae rad18 mutant growth inhibition, hits give high values
How it was run: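 Growth of the mutant yeast strain after compound exposure, normalised to vehicle-only cultures.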

[16] = at 5.0 µM (retest, dose inferred, filed as 0.5)
[17] = at 50.0 µM (retest, dose inferred, filed as 5.0)

Measured: growth inhibition

O=C1C2=C(c3ccccc31)C(c1ccccc1)N1C(=O)CSC1=N2 (stereo not drawn)
inactive: [1]; at 1.2 µM 12% | [1]; at 3.7 µM 15% | [1]; at 11.0 µM 25% | [1]; at 33.0 µM 31% | [2]; at 1.2 µM 10% | [2]; at 3.7 µM 3% | [2]; at 11.0 µM 15% | [2]; at 33.0 µM 22% | [2]; at 100.0 µM 54% | [3]; at 1.2 µM 9% | [3]; at 3.7 µM 2% | [3]; at 11.0 µM 5% | [3]; at 33.0 µM 33% | [3]; at 100.0 µM 23% | [4]; at 1.2 µM -2% | [4]; at 3.7 µM 1% | [4]; at 11.0 µM -7% | [4]; at 33.0 µM 38% | [5]; at 1.2 µM -1% | [5]; at 3.7 µM 2% | [5]; [16] 14% | [5]; at 11.0 µM 12% | [5]; at 33.0 µM 30% | [5]; [17] 44% | [5]; at 50.0 µM 58.2% | [6]; at 1.2 µM 5% | [6]; at 3.7 µM 10% | [6]; [16] -9% | [6]; at 11.0 µM 10% | [6]; at 33.0 µM 8% | [6]; [17] 16% | [6]; at 50.0 µM 45% | [7]; at 1.2 µM -21% | [7]; at 3.7 µM -17% | [7]; at 11.0 µM -20% | [7]; at 33.0 µM 6% | [8]; [16] 11% | [8]; [17] 44% | [8]; at 50.0 µM 59.6% | [9]; at 1.2 µM 14% | [9]; at 3.7 µM 4% | [9]; at 11.0 µM 9% | [9]; at 33.0 µM -3% | [9]; at 100.0 µM 54% | [10]; [16] -11% | [10]; [17] 26% | [10]; at 50.0 µM 38.7% | [11]; at 1.2 µM -2% | [11]; at 3.7 µM 17% | [11]; [16] -31% | [11]; at 11.0 µM 15% | [12]; at 1.2 µM 2% | [12]; at 3.7 µM 7% | [12]; at 11.0 µM 28% | [12]; at 33.0 µM 44% | [13]; at 1.2 µM 3% | [13]; at 3.7 µM -8% | [13]; at 11.0 µM 1% | [13]; at 33.0 µM 32% | [14]; [16] -27% | [14]; [17] 42% | [14]; at 50.0 µM 51% | [15]; at 1.2 µM -1% | [15]; at 3.7 µM 10% | [15]; at 11.0 µM 14% | [15]; at 33.0 µM 31%
active: [1]; at 100.0 µM 73% | [4]; at 100.0 µM 81% | [5]; at 100.0 µM 74% | [6]; at 100.0 µM 73% | [7]; at 100.0 µM 74% | [11]; at 33.0 µM 79% | [11]; [17] 92% | [11]; at 50.0 µM 87.2% | [11]; at 100.0 µM 92% | [12]; at 100.0 µM 82% | [13]; at 100.0 µM 84% | [15]; at 100.0 µM 72%
